These results are taken from PubChem BioAssay (NCATS).

Values without a mark were called inactive. Results filed as inconclusive are left out. Activity calls are given as the source filed them. Calls follow the shape of the dose curve; as a rule, active = well fitted curve in the direction sought with a large enough effect; inconclusive = small, poorly fitted or top-dose-only effect, or another doubt; inactive = no such curve, though single readings can be large; an effect the other way counts as inactive or inconclusive.

Assay [1] is described as follows: OV-SAHO Cancer Cell Toxicity qHTS against the NCATS CANVASS Library (AID 1347348). Also: nearly all actives have a fitted effect of over 55% in size. Also: potency is read from the fitted curve at half-maximal effect. The procedure, abridged: (§1)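 Following a 4 h pre-incubation of 1000 seeded cells, compounds were pinned in an 11-pnt dilution series and left for 72 h; viability then came from CellTiter-Glo.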
(In general: Quantitative high-throughput screening tests each substance at several concentrations.)

Assay [2] in a line: A2780 Cisplatin Sensitive Ovarian Cancer Cell Toxicity qHTS against the NCATS CANVASS Library (AID 1347353). Also: nearly all actives have a fitted effect of over 60% in size. Also: potency is read from the fitted curve at half-maximal effect. The procedure, abridged: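 Seventy-two-hour exposure of cisplatin-sensitive A2780 ovarian cells to an 11-concentration qHTS series; cytotoxicity is inferred from loss of ATPLite luminescence. Bortezomib titration served as positive control.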
Assay [3] is described as follows: HEK-293 Cancer Cell Toxicity qHTS against the NCATS CANVASS Library (AID 1347355). Also: nearly all actives have a fitted effect of over 65% in size. Also: potency is read from the fitted curve at half-maximal effect. As to outcome: series mostly up to about 46 µM. The essentials:
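qHTS cytotoxicity: compounds tested in 11 concentrations on 1000 seeded cells per well over 72 h; bortezomib served as control; signal from CellTiter-Glo luminescence.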

A short description of assay [4]: HPAF-II 12hr Apoptosis Induction qHTS against the NCATS CANVASS Library (AID 1347358). The procedure, abridged:
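Apoptosis in HPAF-II pancreatic cancer cells is scored as caspase 3/7 luminescence following a 12-hour exposure to an 11-point compound series.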

Assay [5] in a line: HEK293 24hr Apoptosis Induction qHTS against the NCATS CANVASS Library (AID 1347359). The essentials: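 HEK293 cells (500/well, DMEM + 10% FBS) were exposed to compounds in an 11-point series for 24 hours at 37 degrees C, then caspase-3/7 activity was read by Caspase-Glo DEVD luciferase luminescence after 15 min.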
Assay [6] addresses Luciferin 4-monooxygenase (Photinus pyralis) (UniProt P08659). As to the kind of experiment: Firefly luciferase counterscreen qHTS: Assay Interference Panel against the NCATS CANVASS Library (AID 1347363). Also: series mostly up to about 57 µM. The essentials:
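Purified P. pyralis luciferase was added to compounds (11-point series) preincubated 15 min at room temperature with substrate containing 0.013 mM D-luciferin and 0.013 mM ATP; luminescence was read after 5 min.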
(In general: The purpose of a counterscreen is to sort out artefacts and off-target activity.)

Assay [7] can be described thus: KB-8-5-11 Cancer Cell Toxicity qHTS against the NCATS CANVASS Library (AID 1347364). Also: nearly all actives have a fitted effect of over 75% in size. Also: potency is read from the fitted curve at half-maximal effect. The essentials: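 Natural products were titrated in 11 points onto KB-8-5-11 cells, 500 per well, and cytotoxicity was scored from CellTiter-Glo luminescence after 72 hr culture.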
Assay [8] in a line: SDT Cancer Cell Toxicity qHTS against the NCATS CANVASS Library (AID 1347365). Also: nearly all actives have a fitted effect of over 60% in size. Also: potency is read from the fitted curve at half-maximal effect. The essentials: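 Dispense 500 SDT cells per well; pin-transfer compounds; incubate 72 hr at 37C, 5% CO2, 95% RH; add CellTiterGlo and read luminescence.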
The nature of assay [9]: qHTS for ATAD5 Agonist screened against the NCATS CANVASS Library (AID 1347367).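 Also: luciferase reporter driven by ATAD5 which rises upon DNA damage.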 The procedure, abridged:
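Step one plated reporter cells and let them acclimate 5hr. Step two pinned compounds with MMS as positive and 0.46% DMSO as negative control. After 16hr incubation, fluorescence viability then luminescence were read.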

Assay [10] is described as follows: G06 Cancer Cell Toxicity qHTS against the NCATS CANVASS Library (AID 1347368). Also: nearly all actives have a fitted effect of over 60% in size. Also: potency is read from the fitted curve at half-maximal effect. The procedure, abridged: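 Cytotoxicity toward canine glioma G06 cells is scored from cellular ATP via luminescence after 72 hr compound exposure at 500 cells/well.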
Assay [11] in a line: qHTS for Hypoxia signaling pathway (HIF-1) antagonists against the NCATS CANVASS Library (AID 1347374). Also: nearly all actives have a fitted effect of over 60% in size. Also: potency is read from the fitted curve at half-maximal effect. The procedure, abridged: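 HRE-bla ME-180 cells (2,000/well, 0.5% dialyzed FBS) were pre-incubated 5 h, then given an 11-point compound series plus CoCl2 (60 uM solution as added) for 17 h at 37C. CCF4 β-lactamase read (ex 405, em 460/530 nm) after 2 h at RT.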
Assay [12] is described as follows: DH5-alpha competent E. coli microbial cell viability qHTS against the NCATS CANVASS Library (AID 1347377). The settings on record: outcome: dose series up to 46.1 µM unless noted. The procedure, abridged: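 Cell viability of competent DH5-alpha E. coli is scored from ATP content by luminescence. Cells sit overnight at 37C with compound across an 11-point concentration series.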

Assay [13] in a line: Inflammasome Signaling qHTS Counterscreen: IL-1-beta AlphaLISA counterscreen against the NCATS CANVASS Library (AID 1347381).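 Also: cell-free check with purified IL-1β in medium and no THP-1 cells; series mostly up to about 57 µM.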 The essentials: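 To flag interference with the AlphaLISA read-out, a known amount of purified IL-1-beta (4 pg) replaced cell supernatant. Detection used anti-IL-1-beta acceptor beads, biotinylated antibody and streptavidin donor beads at room temperature.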

Assay [14] can be described thus: qHTS for Activators of p53 Stress Response Pathway screened against the NCATS CANVASS Library (AID 1347388). The procedure, abridged:
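p53RE-bla HCT-116 cells (4000/well) were plated 5 h at 37C, exposed to compounds for 16 h at 37C over an 11-point concentration series, then loaded with CCF4 for 2 h at room temperature; 460/530 nm emission ratio read.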

Assay [15] is described as follows: qHTS for activators of dead-cell proteases activity screened against the NCATS CANVASS Library (AID 1347392).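 Also: luminescence from protease leaking out of membrane-damaged cells cleaving impermeant substrate; rising signal means more cytotoxicity.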 The procedure, abridged:
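HepG2 cells (2000/well) attached 18 h at 37C, then exposed 5 h to compounds (11-point qHTS). Dead-cell protease activity read as luminescence from cell-impermeant AAF-aminoluciferin substrate after 15 min at room temperature.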

Assay [16] is described as follows: qHTS for inhibitors of ER calcium dysfunction: SERCaMP assay screened against the NCATS CANVASS Library (AID 1347393). Also: nearly all actives have a fitted effect of over 40% in size. Also: potency is read from the fitted curve at half-maximal effect. The procedure, abridged: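 qHTS in SH-SY5Y reporter cells: 16 h compound pretreatment, 4 h thapsigargin, then secreted Gaussia luciferase measured by luminescence.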
The nature of assay [17]: SW1088 Cancer Cell Toxicity qHTS against the NCATS CANVASS Library (AID 1347350). Also: nearly all actives have a fitted effect of over 75% in size. Also: potency is read from the fitted curve at half-maximal effect. The procedure, abridged: as §1
A short description of assay [18]: qHTS for activators of Nrf2/ARE signaling pathway screened against the NCATS CANVASS Library (AID 1347391). Also: nearly all actives have a fitted effect of over 60% in size. Also: potency is read from the fitted curve at half-maximal effect. The essentials:
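Cells carrying an ARE-driven beta-lactamase reporter (HepG2 background) are dosed for 16 h, then stained with CCF4. Cell viability in the same wells is measured by CellTiter-Glo luminescence.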

The nature of assay [19]: OV-KATE Cancer Cell Toxicity qHTS against the NCATS CANVASS Library (AID 1347345). The essentials:
as §1

Assay [20] can be described thus: qHTS for inhibitors of Wild type Zika virus screened against the NCATS CANVASS Library (AID 1347396).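 Also: ATP luminescence of surviving cells so rescue from viral cell killing; series mostly up to about 46 µM.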 The procedure, abridged: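 Vero 766 cells, 1000/well, o/n attach; cpds pin-transferred (11-pt qHTS); WT Zika added; 72 h, 37C, 5% CO2; CellTiter Glo lumi. Uninfected + vehicle = 100% inhibition.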

Sequence of Luciferin 4-monooxygenase (Photinus pyralis) (P08659 whole entry, looked up): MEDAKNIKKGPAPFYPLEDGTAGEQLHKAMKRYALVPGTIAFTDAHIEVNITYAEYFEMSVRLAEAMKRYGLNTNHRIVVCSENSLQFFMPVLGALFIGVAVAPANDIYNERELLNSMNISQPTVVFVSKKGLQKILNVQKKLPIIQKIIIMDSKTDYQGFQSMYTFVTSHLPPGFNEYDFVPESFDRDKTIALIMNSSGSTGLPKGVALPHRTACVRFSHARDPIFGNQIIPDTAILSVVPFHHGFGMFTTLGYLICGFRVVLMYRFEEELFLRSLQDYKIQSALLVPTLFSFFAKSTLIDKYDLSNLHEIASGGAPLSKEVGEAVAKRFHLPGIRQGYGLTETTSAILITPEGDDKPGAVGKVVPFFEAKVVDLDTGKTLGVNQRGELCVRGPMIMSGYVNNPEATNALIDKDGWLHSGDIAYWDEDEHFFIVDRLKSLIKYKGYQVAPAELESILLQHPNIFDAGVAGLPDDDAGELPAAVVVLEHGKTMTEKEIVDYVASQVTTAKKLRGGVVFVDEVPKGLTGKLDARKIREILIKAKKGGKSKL

In the case of `COc1cc([C@@H]2c3cc4c(cc3C[C@@]3(O[C@@H]5O[C@H](CO)[C@@H](O)[C@H](O)[C@H]5O)COC(=O)[C@H]23)OCO4)cc(OC)c1OC`, the Potency entry in assay [1], in assay [4], in assay [5], in [6], in assay [9] and in assay [11] was “inactive” each time. Besides, the Potency entry in [14], in assay [15] and in assay [16] was “inactive” each time. The Potency in assay [2] is 37.2 nM (active); in assay [3] it was 46.9 nM (active); in [7], 0.0526 µM (active); in [8], 41.8 nM (active); in [10] it was 41.8 nM (active). In addition, the result in assay [12] and in assay [13] was inactive.
Regarding `C/C=C1/CN2C3CC1C1C=CC(=O)N4c5ccccc5[C@@]3(C[C@@H]2C2=C[C@H]3C5CC6N(CC[C@@]67c6ccccc6N(C2=O)[C@@H]37)C/C5=C/C)[C@H]14` (some centres not stated), the Potency in assay [17] is 13.3 µM (active); in assay [2] it was 11800 nM (active); in assay [3] it was 9350 nM (active); in assay [7], 9.35 µM (active); in assay [8] it was 10500 nM (active); in [10], 7430 nM (active). For the same compound, the Potency in assay [11] is 9.41 µM (active); in [18] it was 3.31 µM (active); in [16] it was 216 nM (active). Also, the compound was called inactive in assay [12] and in [13].
As to `C[C@@]12CCC[C@@](C)(C(=O)O)[C@H]1C[C@@H](O)[C@@]13C[C@@H](CC[C@@H]21)[C@](C)(O)C3`, the Potency result in assay [19], in [1], in assay [17], in assay [2], in assay [3] and in assay [4] was “inactive” each time. Also, the Potency entry in assay [5], in assay [7], in assay [8], in assay [9], in assay [10] and in assay [11] was “inactive” throughout. For the same compound, the Potency result in assay [14], in assay [18], in [15] and in assay [16] was “inactive” each time. For the same compound, the result in assay [12], in [13] and in [20] was inactive.
Regarding `C/C=C/[C@H]1[C@H]2C(=O)c3c(O)c(C)c(O)c(C)c3[C@]1(C(=O)O)C(=O)C=C2C`, the Potency result in assay [19], in [1], in assay [17], in assay [2], in assay [3] and in assay [4] was “inactive” throughout. In addition, the Potency result in [5], in assay [6], in assay [7], in assay [8], in assay [9] and in assay [10] was “inactive” throughout. The Potency result in assay [11], in [14], in assay [18], in assay [15] and in assay [16] was “inactive” each time. Further, the compound was called inactive in [12], in [13] and in [20].
Turning to `CCC(=O)N[C@@H](C[C@H](C)C(Cl)(Cl)Cl)C(=O)N1C(=O)C=C(OC)[C@@H]1C[C@H](C)CCl`, the Potency in assay [17] is 16.8 µM (active). Also, the Potency result in assay [3], in assay [5], in assay [7], in [8], in assay [9] and in assay [10] was “inactive” throughout. Moreover, the Potency result in assay [18] was “inactive”. Moreover, the compound was called inactive in [13] and in assay [20].
As to `C/C(=C\[C@H](C)C(=O)CCCC1CC(=O)NC(=O)C1)[C@@H]1OC(=O)/C=C/CC/C=C/[C@H](O)[C@@H](O)[C@@H]1C`, the Potency in assay [1] is 747 nM (active); in assay [2], 372 nM (active); in [3], 662 nM (active); in assay [8], 264 nM (active); in assay [10], 372 nM (active); in [11], 0.374 µM (active). For the same compound, the Potency result in assay [5], in assay [6], in assay [7], in [14], in assay [18] and in assay [15] was “inactive” in each case. Besides, in assay [16], the Potency entry is “inactive”. Also, the compound was called inactive in assay [12], in assay [13] and in [20].
